Measured values from PubChem BioAssay (NCATS).
Results filed as inconclusive are left out. The source made the active and inactive calls. Unless noted, calls follow the shape of the dose curve; as a rule, active = well fitted curve in the direction sought with a large enough effect; inconclusive = small, poorly fitted or top-dose-only effect, or another doubt; inactive = no such curve, though single readings can be large; an effect the other way counts as inactive or inconclusive.

Legend:
[1] = P-glycoprotein substrates identified in KB-3-1 adenocarcinoma cell line, qHTS therapeutic library screen (AID 1346986); also: nearly all actives have a fitted effect of over 60% in size
How it was run: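 Cells seeded 500/well in DMEM/10% FCS; compounds pinned in dose-response; 72 h incubation; CellTiter-Glo added, 5 min, luminescence. KB-8-5-11 run ±tariquidar to test reversal of P-gp resistance.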

[2] = P-glycoprotein substrates identified in KB-8-5-11 adenocarcinoma cell line, qHTS therapeutic library screen (AID 1346987); also: nearly all actives have a fitted effect of over 65% in size
How it was run: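 Steps: plate 500 KB-8-5-11 cells/well in DMEM + 10% FCS (colchicine removed); pin compounds in dose-response; incubate 72 h, 37 degree C, 5% CO2; add CellTiter-Glo, 5 min; read luminescence.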

[3] = system: Zika virus NS2B-NS3 protease (unlinked complex); assay: Primary screen GU Rhodamine qHTS for Zika virus inhibitors: Unlinked NS2B-NS3 protease assay (AID 1347159); also: % is scaled to controls: 0 for no effect and ±100 for the full control effect; nearly all actives have a fitted effect of over 60% in size
How it was run: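 A qHTS format was used, with compound concentrations ranging up to 114 microM. Each compound was preincubated with 25 nM NS2B-NS3 protease, and the substrate was then added at 1.5 microM. Curves were fitted with a 4-parameter Hill model.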

[4] = system: Zika virus NS2B-NS3 protease (linked construct); assay: Primary screen NINDS Rhodamine qHTS for Zika virus inhibitors (AID 1347160); also: nearly all actives have a fitted effect of over 55% in size; as to activity change, negative = inhibition: % is scaled to controls: 0 for no effect and ±100 for the full control effect
How it was run: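 Kinetic fluorescence (Ex 480 nm, Em 540 nm) over 15 min with 1.5 microM Rhodamine110 peptide and 25 nM linked protease.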

[5] = molecular target: Peroxisome proliferator-activated receptor alpha (Homo sapiens) (UniProt Q07869); assay: qHTS assay for small molecule agonists of the peroxisome proliferator-activated receptor alpha (PPARalpha) signaling pathway (AID 651778); details: PathHunter PPARalpha complementation, chemiluminescence, 6 h; stronger effect = higher value; also: % of control where 0% means no effect
How it was run: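 Chemiluminescence from complemented enzyme reported PPARalpha activation in cells after 6 hr of compound treatment at 37 C. The detection reagent was incubated for 60 min at room temperature, and compounds were scored as agonists.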

[6] = molecular target: Nuclear receptor ROR-gamma (Homo sapiens) (UniProt P51449); assay: qHTS assay for small molecule antagonists of the retinoid-related orphan receptor gamma (ROR-gamma) signaling pathway (AID 651802);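 also: luciferase reporter luminescence driven by ROR response element; series mostly up to about 92 µM; % is scaled to controls: 0 for no effect and ±100 for the full control effect; nearly all actives have a fitted effect of over 60% in size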
How it was run: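 CHO, TET-inducible ROR + RORE-LUC reporter, 1536-well qHTS. Compound pinned, doxycycline added, 16hr 37C/5% CO2. ONE-Glo, 30 min RT, luminescence; signal drop scored as antagonism.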

[7] = qHTS assay for small molecule agonists of the antioxidant response element (ARE) signaling pathway measured by Nrf2-dependant transcriptional activity (AID 720636; active = well fitted curve in the direction sought with a large enough effect in the repeat runs; an effect the other way counts as inactive or inconclusive;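 also: HepG2 cells with an ARE-driven luciferase reporter; % of control where 0% means no effect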)
How it was run: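 Attachment 6 hr at 37 C, then compound versus DMSO vehicle for 16 hr in ARE-luc HepG2 cells (1% dialyzed FBS); luminescence recorded 30 min after ONE-Glo addition at room temperature.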

[8] = qHTS assay for small molecule antagonists of the retinoid-related orphan receptor gamma (ROR-gamma) signaling pathway - cell viability counter screen (AID 720652; active = well fitted curve in the direction sought with a large enough effect in the repeat runs; an effect the other way counts as inactive or inconclusive;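 also: series mostly up to about 92 µM; compound exposure lasted 16 hr before ATP read; % is scaled to controls: 0 for no effect and ±100 for the full control effect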)
How it was run: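 Luminescence from CellTiter-Glo after 30 min at room temperature reported cellular ATP as the cytotoxicity measure. Cells were the CHO reporter line with doxycycline-induced ROR-gamma expression, exposed to compound for 16 hr at 37 C.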

[9] = qHTS assay for small molecule agonists of the antioxidant response element (ARE) signaling pathway measured by Nrf2-dependant transcriptional activity - cell viability counter screen (AID 720653; active = well fitted curve in the direction sought with a large enough effect in the repeat runs; an effect the other way counts as inactive or inconclusive; also: % is scaled to controls: 0 for no effect and ±100 for the full control effect); details: ARE-bla HepG2 viability, CellTiter-Glo ATP luminescence, 16 h; stronger effect = lower value
How it was run: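 Cytotoxicity counter screen: intracellular ATP quantified by CellTiter-Glo luminescence in the same ARE-bla HepG2 plates, after 16 h compound exposure and a 2 h beta-lactamase substrate step.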

[10] = qHTS assay for cell viability of HEK293 cells (AID 743288); details: ATP luminescence (CellTiter-Glo), 18 h, stronger effect = lower value; also: % is scaled to controls: 0 for no effect and ±100 for the full control effect; nearly all actives have a fitted effect of over 50% in size
How it was run: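 Total intracellular ATP, measured with a luciferase-coupled reagent, indicates the number of viable HEK293 cells. Exposure to test chemicals lasts 18 h at 37 C in 1,536-well format at 2,000 cells/well.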

[11] = qHTS assay for cell viability of the p53RE-bla HCT-116 cell line (AID 743292); also: % is scaled to controls: 0 for no effect and ±100 for the full control effect; nearly all actives have a fitted effect of over 55% in size
How it was run: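 Compound-exposed HCT-116 (p53RE-bla) cells, 4,000 per well, were kept 16 h at 37 C following a 5 h preincubation. Cell number was estimated from total ATP by CellTiter-Glo luminescence read after 30 min at room temperature.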

Peroxisome proliferator-activated receptor alpha (Homo sapiens), sequence (Q07869 whole entry, looked up): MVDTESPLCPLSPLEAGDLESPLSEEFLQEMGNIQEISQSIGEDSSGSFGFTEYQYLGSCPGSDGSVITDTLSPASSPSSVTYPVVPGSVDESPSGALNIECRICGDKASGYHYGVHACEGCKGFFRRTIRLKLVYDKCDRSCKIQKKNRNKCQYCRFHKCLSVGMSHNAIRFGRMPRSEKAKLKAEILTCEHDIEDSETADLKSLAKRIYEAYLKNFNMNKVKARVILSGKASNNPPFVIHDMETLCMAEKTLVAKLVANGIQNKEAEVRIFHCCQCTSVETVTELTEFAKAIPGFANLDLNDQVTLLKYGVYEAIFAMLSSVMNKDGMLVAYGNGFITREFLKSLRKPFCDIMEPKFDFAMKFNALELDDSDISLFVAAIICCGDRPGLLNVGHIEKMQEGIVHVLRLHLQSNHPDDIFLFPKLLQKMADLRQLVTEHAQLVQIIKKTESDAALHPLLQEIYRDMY
Nuclear receptor ROR-gamma (Homo sapiens), sequence (P51449 whole entry, looked up): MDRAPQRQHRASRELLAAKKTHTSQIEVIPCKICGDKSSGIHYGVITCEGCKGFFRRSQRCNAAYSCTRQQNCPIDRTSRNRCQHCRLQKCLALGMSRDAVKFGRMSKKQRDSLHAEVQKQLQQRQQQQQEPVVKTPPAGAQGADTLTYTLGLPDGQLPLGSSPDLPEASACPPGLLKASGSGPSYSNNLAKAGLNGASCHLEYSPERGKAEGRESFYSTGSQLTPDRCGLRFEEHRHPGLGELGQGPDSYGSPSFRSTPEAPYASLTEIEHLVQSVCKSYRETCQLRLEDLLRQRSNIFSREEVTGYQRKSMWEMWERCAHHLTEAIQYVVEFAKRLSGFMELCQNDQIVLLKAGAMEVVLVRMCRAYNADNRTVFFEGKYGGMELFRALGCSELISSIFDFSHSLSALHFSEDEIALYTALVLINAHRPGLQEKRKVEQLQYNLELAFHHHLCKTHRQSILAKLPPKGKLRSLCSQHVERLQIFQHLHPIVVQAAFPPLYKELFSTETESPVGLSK

C[C@@H]1CC2OC(=O)C3=C2C(CCC3O)[C@@]12C[C@@H](c1ccoc1)OC2=O (stereo partly specified)
inactive: Potency [1] | Potency [2] | Potency [3] | Potency [4]

COC(=O)C(CC1CCCC1)c1ccc(S(C)(=O)=O)cc1 (stereo unspecified)
inactive: Potency [1] | Potency [2] | Potency [3] | Potency [4]

CC1(C)C[C@@H]2[C@H](C1)[C@@]1(C)C[C@]13C(O)OC[C@]3(O)[C@H]2O (stereo partly specified)
inactive: Potency [1] | Potency [2] | Potency [3] | Potency [4]

CC1=CC[C@@]2(C)CC[C@@](O)(C(C)C)[C@@H]2[C@@H](O)C1
inactive: Potency [1] | Potency [2] | Potency [3] | Potency [4]

C=C1CC23CC(=O)C4C(CO)(CO)CCCC4(C)C2CCC1C3 (stereo unspecified)
inactive: Potency [1] | Potency [2] | Potency [3] | Potency [4]

CC1(C)CC2C(O)C3=C(CC(C)(O)C2C1)C(=O)OC3 (stereo unspecified)
inactive: Potency [1] | Potency [2] | Potency [3] | Potency [4]

C=C[C@H]1[C@H](O[C@@H]2O[C@H](CO)[C@@H](O)[C@H](O)[C@H]2O)OC=C(C(=O)OC)[C@H]1CC=O
inactive: Potency [1] | Potency [2] | Potency [3] | Potency [4]

COC(=O)C1=COC(OC2OC(CO)C(O)C(O)C2O)C2C(C)C(OC(C)=O)C(OC(=O)c3ccccc3)C12 (stereo unspecified)
inactive: Potency [1] | Potency [2] | Potency [3] | Potency [4]

COc1ccc(CCC(=O)c2c(O)cc(O[C@@H]3O[C@H](CO)[C@@H](O)[C@H](O)[C@H]3O[C@@H]3O[C@@H](C)[C@H](O)[C@@H](O)[C@H]3O)cc2O)cc1O
inactive: max response [5] 0.724% | outcome [6] | outcome [7] | outcome [8] | max response [9] -0.966% | max response [10] -4.69% | outcome [11] | Potency [1] | Potency [2] | Potency [3] | Potency [4]

COc1cc(CC2COC(c3ccc(OC4OC(CO)C(O)C(O)C4O)c(OC)c3)C2CO)ccc1O (stereo unspecified)
inactive: Potency [1] | Potency [2] | Potency [3] | Potency [4]

CC(C)(O)C(O)C(=O)OCc1ccc(O[C@@H]2O[C@H](CO)[C@@H](O)[C@H](O)[C@H]2O)cc1 (stereo partly specified)
inactive: Potency [1] | Potency [2] | Potency [3] | Potency [4]

CC(C)C1(O)NC(=O)C(CC2(O)c3ccccc3N3C(=O)C(C)(C)NC32)n2c1nc1ccccc1c2=O (stereo unspecified)
inactive: Potency [1] | Potency [2] | Potency [4]

OC[C@H]1O[C@@H](OC[C@H]2O[C@@H](OCc3ccccc3)[C@H](O)[C@@H](O)[C@@H]2O)[C@H](O)[C@@H](O)[C@@H]1O
inactive: Potency [1] | Potency [2] | Potency [3] | Potency [4]

NC[C@@H]1O[C@@H](O[C@@H]2[C@@H](O[C@@H]3O[C@H](CO)[C@@H](O)[C@H]3O)[C@H](O)[C@@H](N)C[C@H]2N)[C@@H](N)[C@H](O)[C@H]1O
inactive: outcome [1] inactive [at 9.29 µM] | outcome [2] inactive [at 9.29 µM] | activity change, negative = inhibition [3] 6.33% [at 19.1 µM] | Potency [4]

CC(=O)OC[C@@]12C(=O)C[C@@H](C)[C@]3(C[C@@H](c4ccoc4)OC3=O)[C@H]1CC[C@H](OC(C)=O)[C@]21CO1
inactive: Potency [1] | Potency [2] | Potency [3] | Potency [4]

CC(=O)/C=C/C1(O)C(C)CC(O[C@@H]2O[C@H](CO)[C@@H](O)[C@H](O)[C@H]2O)CC1(C)C (stereo partly specified)
inactive: Potency [1] | Potency [2] | Potency [4]

CC1CC(O)/C=C/C(O)/C=C\C(=O)O1 (stereo unspecified)
inactive: Potency [1] | Potency [2] | Potency [3] | Potency [4]

N=C(N)c1ccc2nc(-c3cc(CC(=O)NC(CC(=O)O)C(=O)O)cc(-c4cc(S(N)(=O)=O)ccc4O)c3O)[nH]c2c1 (stereo unspecified)
inactive: Potency [1] | Potency [2] | Potency [4]

CC1=C(CO)C2(C)CCCC(C)(C)C2C(O)C1O (stereo unspecified)
inactive: Potency [1] | Potency [2] | Potency [3] | Potency [4]

C/C=C/C=C/C=C/C(=O)O[C@@H]1C=C(CO)[C@](O)(CO)[C@@]2(C)CCCC(C)(C)[C@H]12
inactive: Potency [1] | Potency [2] | Potency [4]

COC(=O)C1=COC(OC2OC(CO)C(O)C(O)C2O)C2C(COC(=O)/C=C/c3ccc(O)cc3)C(O)C(O)C12 (stereo unspecified)
inactive: Potency [1] | Potency [2] | Potency [4]

Cc1ccc(-n2nc(C(C)(C)C)cc2NC(=O)Nc2cc(COc3cccnc3)[nH]n2)cc1
inactive: Potency [1] | Potency [2] | Potency [3] | Potency [4]

Cc1occc(=O)c1O[C@@H]1O[C@H](COC(=O)CC(C)(O)CC(=O)O)[C@@H](O)[C@H](O)[C@H]1O (stereo partly specified)
inactive: Potency [1] | Potency [2] | Potency [3] | Potency [4]

CCC(C)(C)C1CCc2c(sc(NC(=O)c3ccc(Br)cc3)c2C#N)C1 (stereo unspecified)
inactive: Potency [1] | Potency [2] | Potency [3] | Potency [4]

CN1CCN(C2=Nc3ccccc3Nc3ccc(O)cc32)CC1
inactive: Potency [1] | Potency [2] | Potency [3] | Potency [4]

C[C@]12CC/C(=N\OCC(=O)O)C=C1CC[C@@H]1[C@@H]2[C@@H](O)C[C@@]2(C)[C@H]1CC[C@]2(O)C(=O)CO
inactive: Potency [1] | Potency [2] | Potency [3] | Potency [4]
